Measured values: PubChem BioAssay AID1159580 (chemical genetic matrix, 2015)
Out of some 5,500 compounds screened, about 2,000 (36%) were called active. Not shown: some 18% with an inconclusive outcome. No stated cut-off is given here; in the data, active means normalized growth mostly below about 0.91 (no sharp cut-off); inconclusive means no clear call, values can overlap the other calls; inactive means mostly above about 0.92. This is one part of the list.

Assay: chemical genetic growth profiling, strain panel (AID 1159580);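 further: tested at 20 µM; growth read once vehicle control cultures reached saturation at 30 °C; 1 = growth at the plate median or of vehicle wells; lower values mean less growth of the strain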
Details: S. cerevisiae deletion strains, growth OD

Measured: normalized growth

NCCc1c[nH]c2ccc(C(N)=O)cc12
inactive: locus YAL040C, strain CLN3, active compounds read low 1.1 | locus YCL061C, strain MRC1 (second series), active compounds read low 1 | locus YDR363W, strain ESC2, active compounds read low 1.01 | locus YER002W, strain NOP16, active compounds read low 1.01 | locus YGR078C, strain PAC10, active compounds read low 1.02 | locus YMR307W, strain GAS1, active compounds read low 1 | locus YNL153C, strain GIM3, active compounds read low 1.01 | locus YNL175C, strain NOP13, active compounds read low 1.01 | locus YNL197C, strain WHI3, active compounds read low 1.02 | locus YNL224C, strain SQS1, active compounds read low 0.997 | locus YOR083W, strain WHI5 (second series), active compounds read low 1.02 | locus YPL241C, strain CIN2, active compounds read low 1

O=c1cc(-c2ccccc2O)oc2cc(O)ccc12
inactive: locus YAL021C, strain ccr4, active compounds read low 1.05 | locus YAL026C, strain drs2, active compounds read low 0.977 | locus YAL030W, strain snc1, active compounds read low 0.985 | locus YBL061C, strain skt5, active compounds read low 0.976 | locus YBR009C, strain hhf1, active compounds read low 0.979 | locus YBR023C, strain chs3, active compounds read low 1 | locus YBR171W, strain sec66, active compounds read low 0.951 | locus YBR231C, strain swc5, active compounds read low 0.956 | locus YBR279W, strain paf1, active compounds read low 0.996 | locus YCL011C, strain gbp2, active compounds read low 0.977 | locus YCL016C, strain dcc1, active compounds read low 1.02 | locus YCL069W, strain vba3, active compounds read low 0.97 | locus YCR088W, strain abp1, active compounds read low 0.956 | locus YDL005C, strain med2, active compounds read low 0.956 | locus YDL040C, strain nat1, active compounds read low 0.967 | locus YDR001C, strain nth1, active compounds read low 0.978 | locus YDR069C, strain doa4, active compounds read low 0.95 | locus YDR137W, strain rgp1, active compounds read low 0.958 | locus YDR159W, strain sac3, active compounds read low 0.91 | locus YDR195W, strain ref2 0.962 | locus YDR297W, strain sur2, active compounds read low 0.964 | locus YDR334W, strain swr1, active compounds read low 0.973 | locus YDR335W, strain msn5, active compounds read low 0.979 | locus YDR392W, strain spt3, active compounds read low 0.92 | locus YEL003W, strain gim4, active compounds read low 0.968 | locus YEL037C, strain rad23, active compounds read low 0.962 | locus YEL061C, strain CIN8 (second series), active compounds read low 0.963 | locus YER015W, strain faa2, active compounds read low 0.974 | locus YER016W, strain bim1, active compounds read low 0.973 | locus YER111C, strain swi4, active compounds read low 0.951 | locus YER155C, strain BEM2 (second series), active compounds read low 0.955 | locus YFR010W, strain ubp6, active compounds read low 0.952 | locus YGL167C, strain pmr1, active compounds read low 0.972 | locus YGL173C, strain kem1, active compounds read low 0.95 | locus YGL227W, strain vid30, active compounds read low 0.964 | locus YGL240W, strain doc1, active compounds read low 0.963 | locus YGL253W, strain hxk2, active compounds read low 0.932 | locus YHR013C, strain ard1, active compounds read low 0.952 | locus YHR027C, strain rpn1, active compounds read low 0.965 | locus YHR030C, strain SLT2, active compounds read low 0.978 | locus YHR079C, strain IRE1, active compounds read low 0.987 | locus YHR142W, strain chs7, active compounds read low 0.965 | locus YJL092W, strain hpr5, active compounds read low 0.954 | locus YJL095W, strain BCK1 (second series), active compounds read low 0.994 | locus YJL095W, strain BCK1, active compounds read low 0.997 | locus YJL115W, strain asf1, active compounds read low 0.97 | locus YJL129C, strain trk1, active compounds read low 0.945 | locus YJL154C, strain vps35, active compounds read low 0.979 | locus YJL164C, strain tpk1, active compounds read low 0.992 | locus YJL166W, strain qcr8, active compounds read low 0.966 | locus YJR066W, strain TOR1, active compounds read low 0.929 | locus YKL160W, strain elf1, active compounds read low 1.03 | locus YKR026C, strain gcn3, active compounds read low 0.972 | locus YKR091W, strain srl3, active compounds read low 0.982 | locus YLL001W, strain dnm1, active compounds read low 0.987 | locus YLL026W, active compounds read low 0.969 | locus YLL041C, strain sdh2, active compounds read low 0.977 | locus YLR027C, strain aat2, active compounds read low 0.998 | locus YLR113W, strain HOG1, active compounds read low 1 | locus YLR221C, strain rsa3, active compounds read low 0.938 | locus YLR258W, strain gsy2, active compounds read low 0.994 | locus YLR262C, strain YPT6 (second series), active compounds read low 0.968 | locus YLR320W, strain mms22, active compounds read low 0.95 | locus YLR342W, strain FKS1, active compounds read low 0.974 | locus YLR357W, strain rsc2, active compounds read low 0.978 | locus YLR370C, strain arc18, active compounds read low 0.966 | locus YLR384C, strain iki3, active compounds read low 0.959 | locus YML120C, strain ndi1, active compounds read low 0.996 | locus YMR058W, strain fet3, active compounds read low 0.981 | locus YMR125W, strain sto1, active compounds read low 0.977 | locus YMR129W, active compounds read low 0.987 | locus YMR205C, strain PFK2, active compounds read low 0.996 | locus YMR231W, strain pep5, active compounds read low 0.966 | locus YNL071W, strain lat1, active compounds read low 0.991 | locus YNL183C, strain NPR1, active compounds read low 0.909 | locus YNL209W, strain ssb2, active compounds read low 0.996 | locus YNL248C, strain rpa49, active compounds read low 0.969 | locus YNL322C, strain KRE1 (second series), active compounds read low 0.974 | locus YNR049C, strain mso1, active compounds read low 0.979 | locus YOR001W, strain rrp6, active compounds read low 0.899 | locus YOR070C, strain gyp1, active compounds read low 0.978 | locus YOR080W, strain dia2, active compounds read low 0.972 | locus YOR083W, strain WHI5, active compounds read low 1.03 | locus YOR106W, strain vam3, active compounds read low 0.989 | locus YOR231W, strain MKK1, active compounds read low 0.989 | locus YOR265W, strain rbl2, active compounds read low 0.97 | locus YOR270C, strain vph1, active compounds read low 0.916 | locus YOR290C, strain snf2, active compounds read low 1.02 | locus YPL051W, strain arl3, active compounds read low 0.975 | locus YPL078C, strain atp4, active compounds read low 1.05 | locus YPL106C, strain sse1, active compounds read low 0.984 | locus YPL240C, strain hsp82, active compounds read low 0.971 | locus YPL256C, strain CLN2, active compounds read low 0.95
